# Mito fusion act = mitochondrial division inhibition or fusion activation; S. cerevisiae fusion-defective mutant growth rescue, CellTiterGlo 48 h; Potency, µM (doses to about 46.1 µM), for inactives: at the highest dose growth rescue (activation), hits mostly activators; actives 0.23% (n = 320,000); AID 485298; also: potency is read from the fitted curve at half-maximal effect; % of control where 0% means no effect; nearly all actives have a fitted effect of over 45% in size
#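 Growth-rescue viability read-out: after 48 h at the non-permissive 37C in glycerol/ethanol YPEG, yeast mitochondrial fusion mutants are measured by CellTiterGlo luminescence; compounds (23 nl pinned per well) restoring growth score as division inhibitors or fusion activators.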
# BRCA1 expr up = BRCA1 expression activation; MCF7-BRCA1-FFLuc reporter, luminescence, 48 h; response scale: scaled: vehicle 0%, 10 µM genistein 100%; Potency, µM (highest dose often 46.1 µM), inactives show at the top dose activation, usual class: activators; AID 624202; actives 1.1% (n = 380,000); also: potency is read from the fitted curve at half-maximal effect; nearly all actives have a fitted effect of over 80% in size
#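 Reporter cells (MCF7, BRCA1 promoter-firefly luciferase) received library compounds across a concentration series for 48 h. End-point luminescence was measured and concentration-effect curves derived after normalization.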
# BCR signal inh = chronic active BCR signaling inhibition; actives 0.05% (n = 340,000); Potency, µM (series often up to 46.1 µM), for inactives: at the top dose activity change, negative = inhibition, most hits filed as inhibitors; AID 493014; ABC-DLBCL IkBa-CBG/CBR reporter, luminescence ratio, 4 h; active = well fitted inhibition curve with a large enough effect in the signal ratio, with a control signal flat, not every such curve was filed as active; inconclusive = small, poorly fitted or top-dose-only effect, or effect the other way, or a change in a side signal; the % refers to the signal ratio;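 also: potency is read from the fitted curve at half-maximal effect; plate controls were basal doxycycline-induced cells for no effect and cells given 10 µM MG132 for full effect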
#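 TMD8 ABC-DLBCL cells carrying doxycycline-inducible green luciferase fused to IkappaBalpha plus unfused red luciferase were exposed to compounds (up to 46 uM) for 4 hrs at 37C. Activity came from the overlap-corrected green/red luminescence ratio.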
# PTHR1 agonist = PTHR1 (human) receptor agonism. Q03431. HEK293 GP2 PTHR1 cells, GloSensor cAMP luminescence, 1 h. Potency, µM (doses to about 115 µM), inactives show at the top dose activation, hits mostly activators. actives 0.075% (n = 410,000). AID 743266; also: potency is read from the fitted curve at half-maximal effect; nearly all actives have a fitted effect of over 55% in size
# Target sequence (Q03431 whole entry, looked up): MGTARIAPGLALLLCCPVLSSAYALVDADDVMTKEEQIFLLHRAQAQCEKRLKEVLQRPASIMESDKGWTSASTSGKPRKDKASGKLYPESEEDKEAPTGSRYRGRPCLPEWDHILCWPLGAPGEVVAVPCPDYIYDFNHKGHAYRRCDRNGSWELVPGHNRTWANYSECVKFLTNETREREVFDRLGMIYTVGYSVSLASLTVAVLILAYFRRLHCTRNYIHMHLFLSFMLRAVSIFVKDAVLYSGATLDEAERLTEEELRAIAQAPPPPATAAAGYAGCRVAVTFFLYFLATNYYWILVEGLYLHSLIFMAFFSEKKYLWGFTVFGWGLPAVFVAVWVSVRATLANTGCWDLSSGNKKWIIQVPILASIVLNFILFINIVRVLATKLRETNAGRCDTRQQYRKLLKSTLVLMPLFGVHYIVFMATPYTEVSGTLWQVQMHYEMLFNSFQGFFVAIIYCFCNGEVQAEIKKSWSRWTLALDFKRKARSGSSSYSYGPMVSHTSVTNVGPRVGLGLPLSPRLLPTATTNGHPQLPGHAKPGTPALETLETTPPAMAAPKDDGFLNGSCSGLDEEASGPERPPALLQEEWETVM
#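 HEK-293-derived GP2 cells expressing PTHR1 and a GloSensor cAMP reporter, 3,000/well, plated overnight, given luciferin plus IBMX (each 0.5 mM as added) for 1 h at 37 °C, then compound for 1 h at 37 °C. Luminescence was read after 15 min at room temperature.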
# TCR activator = activators of T cell receptors; primary human leukocytes, anti-CD3, IL-2 HTRF, 48 h; Potency, µM (doses to about 9.22 µM), for the others: top-dose activation of IL-2 secretion, hits mostly activators; 330,000 tested, under 10 active; also: % of control where 0% means no effect
#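 48 hr co-incubation of compounds, a-CD3 beads and primary human leukocytes; IL-2 quantified homogeneously by HTRF with anti-IL-2 K and d2 conjugates.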
# IL-2 act = IL-2 activation | IL-2 activation reporter assay, cell-based qHTS; stimulated with anti-CD3/CD4/CD28 beads; in transgenic mouse T cells | actives 0.065% (n = 360,000) | AID 652025 | activation, % (series mostly up to about 46 µM); in the data active = activation above about 50%; inconclusive = mostly about 30% to 49%; also: 0% is about no effect
#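 Readout: EGFP and DsRed signals by fluorescent plate cytometry. Unstimulated transgenic mouse T cells received compound 60 min before antibody-bead stimulation, then incubated 18 h at 37 degrees C.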
# The depositor's hits bear a star; i = inactive; ? = inconclusive; . = no result given; [ ] = remark or other dose. Rows were chosen to be rich in hits. Some 1.3% of all compounds tested hit in one or more screens of this group. Unless noted, calls follow the shape of the dose curve; as a rule, active = well fitted curve in the direction sought with a large enough effect; inconclusive = small, poorly fitted or top-dose-only effect, or another doubt; inactive = no such curve, though single readings can be large; an effect the other way counts as inactive or inconclusive.
SMILES,Mito fusion act,BRCA1 expr up,BCR signal inh,PTHR1 agonist,TCR activator,IL-2 act
C#CC(C)(C)NS(=O)(=O)c1cc(-c2nnc(Nc3ccc(C)cc3)c3ccccc23)ccc1C,.,-59.4%,.,-34.6%,.,.
Cn1c(C(=O)NCC2CCCO2)cc2oc3ccccc3c21 (stereo not drawn),-7.2%,3.55µM*,2.3%,-12.8%[57.5 µM],-4.6%,-0.5
CNc1cc(C(=O)O)nc2ccccc12,.,-61.2%,.,.,.,.
Cc1ccc(NC(=S)NC(=O)C2CCCC2)cc1C,-2.6%,?,?,-35.4%,0.7%,-4.4
C/C(=N\Nc1ccc(Cl)c(C(=O)O)c1)c1ccccn1,1.2%,?,?,4.1%,7.5%,-2.8
O=C1NC(=O)C(Cc2cccc(Oc3ccccc3)c2)S1 (stereo not drawn),11.2µM*,45.8%,12.5%,-18.0%,9.1%,0.3
O=C(Nc1nccs1)Oc1ccccc1,1.6%,2.2%,-0.4%,i,-1.6%,-1.4
COc1ccccc1Nc1nc2ccccc2n2cnnc12,7.6%,0.8%,-0.4%,i,0.0%,-2.8
Clc1ccc(C=NN2CCCCCC2)cc1,.,10µM*,.,-37.1%,3.3%,-0.3
CCCc1noc(-c2ccc(N3CCCCC3)c([N+](=O)[O-])c2)n1,.,7.08µM*,.,-18.4%,.,.
CSc1nnc(NC(=O)c2ccc3c(c2)OCO3)s1,0.9%,-28.7%,?,-37.1%,1.7%,-1.6
CSc1ccc(-c2nnn(Cc3ccccn3)n2)cc1,-0.2%,8.91µM*,5.7%,-22.5%,4.0%,5.8
CN(C(=O)c1ccco1)c1nc(-c2ccc(Cl)cc2)cs1,1.3%,10µM*,?,-0.9%,-7.0%,0.9
O=c1oc2ccccc2nc1/C=C(\O)c1ccccc1,-2.5%,3.55µM*,?,i,8.6%,-0.5
CNc1ccc(C=C2C=CC=C2)cc1,.,0.0%,.,.,.,.
CNc1c(Cl)cc(C=O)cc1Cl,.,7.6%,.,.,.,.
COc1ccc(C(=O)c2ccc(OC)cc2O)c(O)c1,3.7%,10µM*,0.0%,i,2.4%,-0.7
COc1ccc(C(=O)CC(=O)c2ccccc2)cc1,.,7.94µM*,.,-20.6%,6.2%,-1.6
CC(C)n1nnnc1SCC(=O)N1N=C(c2cccs2)CC1c1cccs1 (stereo not drawn),8.5%,12.6µM*,?,-11.0%,4.9%,-5.0
Cc1cc(C(=O)N/N=C/C=C/c2ccccc2)n[nH]1,-2.0%,0.0%,-10.2%,i,-0.1%,2.9
Cc1nn(-c2ccc(N3CCCC3)nn2)c(C)c1CCC(=O)Nc1ccc(F)c(Cl)c1,.,.,.,-91.4%,.,.
Brc1ccc(-c2cn3cccnc3n2)cc1,9.4%,3.55µM*,?,-18.1%,-9.6%,1.4
Cc1ccc(Nc2nc(N)nc(CSc3ncccn3)n2)cc1,-3.9%,2.24µM*,?,-0.4%,-1.4%,-2.6
C/C(=N\NC(=O)c1sccc1C)c1cccnc1,-0.4%,2.82µM*,?,-9.5%,-0.2%,-0.6
Nc1ccc(CSc2ccc(Cl)cc2)c(Cl)c1,.,1.78µM*,.,-19.7%,0.3%,-0.4
SMILES,Mito fusion act,BRCA1 expr up,BCR signal inh,PTHR1 agonist,TCR activator,IL-2 act
c1ccc(-c2noc(-c3cccc4ccccc34)n2)nc1,10.3%,-15.2%,?,-25.9%[57.5 µM],2.4%,-1.8
Cc1ccc(C(=O)Oc2oc(-c3ccco3)nc2C=Nc2ccc(Cl)cc2)cc1,2.1%,2µM*,4.1%,-42.8%,-50.9%,-4.6
N#C/C(=C/c1ccccc1[N+](=O)[O-])c1nc(C2CC2)cs1,?,10.2%,1.1%,-27.2%,2.3%[46.1 µM],-0.3
COc1cc(Cl)c(C)cc1Nc1nc2ccccc2n2cnnc12,.,7.9%,.,?,.,.
Cc1csc(NC(=O)c2sc3nc(-c4cccs4)ccc3c2N)n1,11.2µM*,1.7%,9.4%,-18.4%[57.5 µM],-6.7%,7.9
CN(C)/[N+]([O-])=N/Oc1ccc([N+](=O)[O-])cc1C(F)(F)F,.,19.5%,.,.,.,.
COc1ccc2c3n(nc2c1)CCN=C3c1cc(Cl)c(N)c(Cl)c1,29.8%,-32.7%,?,i,2.5%,0.0
COc1cccc(CN2CCC2(C)C(=O)Nc2ccc3c(c2)CCN3C(C)=O)c1F (stereo not drawn),.,-7.7%,.,-13.8%,.,-0.2
Cc1ccc(NC(=O)CSc2c3c(nc4ccccc24)CCCC3)cc1F,.,.,.,-49.9%,.,.
CN(CCC#N)c1ccc(/C=C/c2ccnc3ccccc23)cc1,.,-7.4%,.,.,.,.
CN(c1ccc(/C=C/c2ccccc2)cc1)P1(=O)NCCCO1 (stereo not drawn),.,62.3%,.,.,.,.
CCc1ccc(-c2ccc(SCc3ccccn3)nn2)cc1,?,5.01µM*,5.3%,-33.3%,0.9%,-0.9
COc1ccc(NC(=O)c2sc3nc4c(cc3c2N)CN(Cc2ccccc2)CC4)c(OC)c1,.,-18.8%,.,-30.5%,.,.
COc1ccc(-c2noc(-c3ccoc3C)n2)cc1,8.3%,11.2µM*,?,-46.5%,2.2%,0.2
CC(=O)NC1=CC(=O)c2nonc2C1=O,.,-22.3%,.,.,.,.
NS(=O)(=O)c1ccc(N=NN2CCCCC2)cc1,0.2%,10µM*,11.5%,i,-2.0%,0.2
O=C(COc1cc(F)ccc1[N+](=O)[O-])Nc1ccc2c(c1)OCO2,-1.6%,3.55µM*,?,i,0.6%,-0.5
COc1ccc(C(=O)NCCS(=O)(=O)NCCc2ccccc2)cc1,6.3%,4.47µM*,1.2%,-15.2%,2.8%,-0.5
CCN1C(=O)/C(=C/C=C2\C=CN(CC)c3ccccc32)SC1=S,-2.9%,6.31µM*,?,i,1.5%[46.1 µM],-0.1
CC(=O)c1sc2nc(-c3ccc(C)cc3)c3c(c2c1N)CCCC3,15.8µM*,-49.5%,-0.2%,i,4.4%[46.1 µM],-2.6
COc1cc([C@H]2c3[nH]c4ccccc4c3C[C@H]3C(=O)N4[C@@H](c5cc(OC)c(OC)c(OC)c5)c5[nH]c6ccccc6c5C[C@H]4C(=O)N23)cc(OC)c1OC,-0.1%,-60.6%,?,-15.5%,-12.0%,-0.2
O=C(NCC1CCCO1)c1ccccc1-c1nc(-c2ccc(Cl)cc2)no1 (stereo not drawn),0.0%,-26.5%,?,i,5.0%,1.1
COC(=O)N/N=C\C=C\c1ccc2c(c1)OCO2,-1.7%,4.47µM*,?,-7.7%[57.5 µM],4.2%,0.0
Oc1ccc(/C=N/NC(=S)N/N=C/c2ccc(O)cc2)cc1,-2.3%,8.91µM*,?,1.4%,0.3%,-2.6

# Source: PubChem BioAssay
